This passage reports outcome and AC50 results from PubChem BioAssay (EPA / NIEHS).

One may read the AC50 as the midpoint of the concentration-response curve, whichever way the signal moves.

Molecules are shown by their SMILES. Inconclusive results are not listed. Active and inactive are the calls of the source. The calls were made as follows: active = hit-call score of the fitted dose curve at least 0.9, where 1 is the maximum; inconclusive = response in the unintended direction; inactive = score below 0.9.

Assay [1] can be described thus: ArunA_NOG_NucleusCount: ArunA Biomedical's Neurite Outgrowth (NOG) Assay for Nucleus Count (AID 2283756). The method, boiled down:
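Human H9-derived differentiated neurons were exposed for 48 h right after seeding. Hoechst-stained nuclei gated by size and intensity were counted by automated high-content imaging as viable neurons. Loss of signal vs DMSO.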

Assay [2] in a line: ArunA_NOG_BranchPointsPerNeurite: ArunA Biomedical's Neurite Outgrowth (NOG) Assay for Branch Points Per Neurite (AID 2283759). The method, boiled down: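 Automated image analysis traced neurites (processes >10 um) from valid cell bodies after Hoechst and βIII-tubulin staining. hNN cells from H9 embryonic stem cells, 48 h exposure. Fitted bidirectionally against DMSO.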
The nature of assay [3]: ACEA_AR_agonist_AUC_viability: ACEA Biosciences xCELLigence Real-Time Cell Analysis on Androgen Receptor Agonism for Viability (AID 2283775).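 As to AC50: viability read 80 hours after compound addition.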 The method, boiled down:
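Read-out is area under the impedance curve at 80 h post-dose in 22Rv1 cells, with DMSO as baseline and signal loss taken as reduced viability. Compounds ran in duplicate from 100 uM final.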

The nature of assay [4]: ACEA_AR_antagonist_AUC_viability: ACEA Biosciences xCELLigence Real-Time Cell Analysis on Androgen Receptor Antagonism for Viability (AID 2283776).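 Also: 22Rv1 human prostate cancer cells growing on impedance electrode plates; area under impedance growth curve at 80 h after dosing as viability; hits lower the growth signal relative to DMSO meaning cytotoxicity.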 The method, boiled down: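 Real-time electrical impedance tracks 22Rv1 proliferation after continuous compound exposure (top 100 uM final, 1:4 steps, 8 concentrations). The 80 h area-under-curve serves as the cytotoxicity readout relative to DMSO.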

A short description of assay [5]: ACEA_ER_AUC_viability: ACEA Biosciences xCELLigence Real-Time Cell Analysis on Estrogen Receptor Agonism for Viability (AID 2283782).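 Also: hit means loss of impedance signal meaning reduced cell growth or viability.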 A digest of the protocol:
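T47D cells preconditioned in phenol red-free RPMI with charcoal-stripped FBS, then dosed with 8-point 1:4 series from 100 uM (up to 0.5% DMSO). Impedance monitored up to ~80 h; area-under-curve loss versus DMSO taken as viability.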

A short description of assay [6]: STM_H9_NormalizedViability: Cytotoxicity Assessment at 120 hours in the Stemina devTOX quickPredict H9 human embryonic stem cell (hESC)-based Assay (AID 2283784). The method, boiled down: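 Undifferentiated H9 hESCs kept pluripotent were exposed to compound, with media and chemical replaced every 24h. CellTiter-Fluor protease-substrate fluorescence was background-corrected and normalized per plate to the 0.1% DMSO vehicle; signal loss indicates reduced viability.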

In assay [7] the target is Luciferin 4-monooxygenase (Photinus pyralis) (UniProt P08659). The assay is described as follows: CCTE_Simmons_QuantiLum_inhib_2: CCTE's Firefly Luciferase Inhibition Assay, Simmons Lab (AID 2283767). The method, boiled down:
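Recombinant firefly luciferase (5 ng/well, 200 mM potassium phosphate with 1 mg/ml BSA) was exposed to 8 concentrations from 5 nM to 87.5 uM (final, 0.5% DMSO) for 30 min at 37C in the dark. Loss of luminescence versus DMSO was read after injecting D-luciferin/ATP-analogue reagent.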

The nature of assay [8]: ArunA_NOG_NeuriteLength: ArunA Biomedical's Neurite Outgrowth (NOG) Assay for Neurite Length (AID 2283757). The method, boiled down: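 Differentiated human H9-derived neurons were exposed for 48 h from seeding, then stained with Hoechst and βIII-tubulin. Automated high-content imaging gave total neurite length per valid neuron, counting processes >10 um. Loss of signal was scored versus DMSO.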

Assay [9] is described as follows: ArunA_NOG_NeuritesPerNeuron: ArunA Biomedical's Neurite Outgrowth (NOG) Assay for Neurites Per Neuron (AID 2283758). The method, boiled down: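 Differentiated human H9-derived neurons exposed to chemicals for 48 h from seeding, then stained with Hoechst and βIII-tubulin/DyLight 488. Automated imaging counted neurites (processes >10 um) per valid neuron; loss of signal versus DMSO scored.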

Sequence of Luciferin 4-monooxygenase (Photinus pyralis) (P08659 whole entry, looked up): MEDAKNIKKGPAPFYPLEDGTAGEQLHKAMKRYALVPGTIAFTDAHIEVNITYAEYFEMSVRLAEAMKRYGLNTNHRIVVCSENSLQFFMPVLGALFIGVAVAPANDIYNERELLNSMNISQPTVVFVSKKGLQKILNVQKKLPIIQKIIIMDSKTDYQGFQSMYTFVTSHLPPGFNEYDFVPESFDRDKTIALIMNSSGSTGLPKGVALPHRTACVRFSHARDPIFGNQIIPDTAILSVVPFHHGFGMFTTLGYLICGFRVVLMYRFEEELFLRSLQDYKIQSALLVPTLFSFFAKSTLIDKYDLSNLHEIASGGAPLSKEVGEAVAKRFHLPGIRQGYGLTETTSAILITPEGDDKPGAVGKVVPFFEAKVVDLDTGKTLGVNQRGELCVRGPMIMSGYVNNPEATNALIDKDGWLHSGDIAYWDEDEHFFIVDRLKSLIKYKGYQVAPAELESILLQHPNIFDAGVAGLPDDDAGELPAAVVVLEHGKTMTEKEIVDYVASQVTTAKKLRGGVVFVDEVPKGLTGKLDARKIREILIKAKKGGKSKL

Regarding `C[Si](Cn1cncn1)(c1ccc(F)cc1)c1ccc(F)cc1`, the call in assay [1] and in assay [2] was inactive. In addition, the AC50 in assay [3] was 60.4 µM (active); in [4] it was 50 µM (active); in assay [5], 76.2 µM (active); in [6], 80.6 µM (active).

With `CCOC(=O)CC(SP(=O)(OC)OC)C(=O)OCC` (centres undefined), the result in [7], in assay [3], in assay [4] and in assay [5] was inactive.

As for `CCC(=NOC/C=C/Cl)C1=C(O)CC(C2CCOCC2)CC1=O` (centres undefined), the compound was called inactive in [7], in assay [3], in [5] and in [6].

Turning to `CC[C@H](C)[C@H]1O[C@]2(C=C[C@@H]1C)C[C@@H]1C[C@@H](C/C=C(\C)[C@@H](O[C@H]3C[C@H](OC)[C@@H](O[C@H]4C[C@H](OC)[C@@H](NC)[C@H](C)O4)[C@H](C)O3)[C@@H](C)/C=C/C=C3\CO[C@@H]4[C@H](O)C(C)=C[C@@H](C(=O)O1)[C@]34O)O2`, the AC50 in assay [3] was 0.874 µM (active); in [4], 1.34 µM (active); in [5], 1.82 µM (active).

In the case of `O=[N+]([O-])c1cc(C(F)(F)F)c(Cl)c([N+](=O)[O-])c1Nc1ncc(C(F)(F)F)cc1Cl`, in assay [1], the call was inactive. For the same compound, the AC50 in assay [3] was 8.38 µM (active); in assay [4], 10.6 µM (active); in [5], 3.24 µM (active); in [6], 16.3 µM (active).

For `CC1=NNC(=O)N(/N=C/c2cccnc2)C1`, the AC50 in [1] was 59.4 µM (active); in assay [8] it was 73.8 µM (active); in assay [9], 65 µM (active); in assay [2] it was 66.2 µM (active). The result in assay [3], in assay [4], in assay [5] and in assay [6] was inactive.

For the compound `O=c1ccc(=O)[nH][nH]1`, the result in assay [7] and in assay [5] was inactive.

In the case of `CCc1cnc(C2=NC(C)(C(C)C)C(=O)N2)c(C(=O)O)c1` (centres undefined), the compound was classed as inactive in [3] and in [4].
